From PubChem BioAssay (EPA / NIEHS)
Records with an inconclusive call do not appear. Active and inactive are the calls of the source. How the source made its calls, unless noted: active means hit-call score of the fitted dose curve at least 0.9, where 1 is the maximum; inactive means score below 0.9.

Assays:
[1] = CCTE_Shafer_MEA_dev_firing_rate_mean: CCTE's Neural Network Formation Assay for Mean Firing Rate, Shafer Lab (AID 2284031)
Method in brief: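 Extracellular spike frequency, AUC over DIV 5–12 recordings, in rat cortical neuron MEA cultures dosed from plating; loss direction vs DMSO.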

[2] = CCTE_Shafer_MEA_dev_per_burst_spike_percent: CCTE's Neural Network Formation Assay for Percent of Spikes in a Burst, Shafer Lab (AID 2284032);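 further: fitted as a decrease in burst spike percentage below DMSO baseline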
Method in brief: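 Value is trapezoidal AUC over recordings on days 5, 7, 9 and 12 of the well-mean fraction of spikes falling in single-electrode bursts; rat cortical cultures exposed continuously from plating, treatment renewed DIV 5 and 9, fitted downward against DMSO.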

[3] = CCTE_Shafer_MEA_dev_active_electrodes_number: CCTE's Neural Network Formation Assay for Number of Active Electrodes, Shafer Lab (AID 2284040; active means hit-call score of the fitted dose curve at least 0.9, where 1 is the maximum;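 further: potency for loss of active electrodes versus DMSO so lower counts are hits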)
Method in brief: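 Developing rat cortical networks on MEAs, exposed DIV 0–12. Value is the AUC of active-electrode counts (≥5 spikes/min) from days 5, 7, 9, 12, relative to DMSO.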

[4] = CCTE_Shafer_MEA_dev_burst_rate: CCTE's Neural Network Formation Assay for Burst Rate, Shafer Lab (AID 2284042)
Method in brief: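 Developmental network assay measuring how 12-day exposure of rat cortical neuron cultures alters bursting on extracellular MEA recordings. Values are AUC of well-mean burst rate across four recording days, relative to DMSO vehicle.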

[5] = CCTE_Shafer_MEA_dev_bursting_electrodes_number: CCTE's Neural Network Formation Assay for Number of Bursting Electrodes, Shafer Lab (AID 2284043; active means hit-call score of the fitted dose curve at least 0.9, where 1 is the maximum;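 further: potency is for loss of bursting electrodes relative to DMSO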)
Method in brief: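 Number of electrodes reaching ≥1 burst every 2 min was recorded at DIV 5, 7, 9 and 12 and collapsed as trapezoidal area under the curve. Cultures were rat cortical neurons on MEA plates, dosed continuously from plating with medium and treatment refreshed on DIV 5 and 9.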

[6] = CCTE_Shafer_MEA_dev_per_burst_interspike_interval: CCTE's Neural Network Formation Assay for Burst Interspike Interval, Shafer Lab (AID 2284044)
Method in brief: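 Neurons from rat cortex plated onto PEI-coated MEA wells with laminin […] at 1.5 x 10^5 cells/well, then treated from day 0. Media and compound fully replaced on DIV 5 and 9. Extracellular spontaneous firing recorded four times; interspike interval per burst summarised as AUC.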

[7] = CCTE_Shafer_MEA_dev_interburst_interval_mean: CCTE's Neural Network Formation Assay for Mean Interburst Interval, Shafer Lab (AID 2284046);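 further: well-mean interburst interval of bursting electrodes as AUC over four recording days; curve fitted for decrease in interburst interval relative to DMSO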
Method in brief: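 Network formation assay in primary rat cortical cultures, exposed from DIV 0 to 12. Mean interburst interval per well, integrated as AUC over four recordings.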

[8] = CCTE_Shafer_MEA_dev_inter_network_spike_interval_mean: CCTE's Neural Network Formation Assay for Mean Inter-network Spike Interval, Shafer Lab (AID 2284047)
Method in brief: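 Compound was given at plating to primary rat cortical neurons and renewed with full medium changes on DIV 5 and 9. Extracellular activity was recorded on days 5, 7, 9, 12; AUC values were fitted for loss relative to DMSO control.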

[9] = CCTE_Shafer_MEA_dev_network_spike_number: CCTE's Neural Network Formation Assay for Number of Network Spikes, Shafer Lab (AID 2284048);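 further: synchronized bursts across electrodes counted on days 5 7 9 12 and integrated as AUC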
Method in brief: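 Number of network spikes (coordinated firing across electrodes) recorded on days 5, 7, 9 and 12 and summarised as area under the curve. Rat cortical cultures on MEA, continuous compound exposure with full medium/treatment exchange at DIV 5 and 9.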

[10] = CCTE_Shafer_MEA_dev_network_spike_peak: CCTE's Neural Network Formation Assay for Mean Number of Electrodes in Network Spike, Shafer Lab (AID 2284049)
Method in brief: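 Rat cortical primary culture, 1.5 x 10^5 cells/well, 48-well MEA (16 electrodes/well). Dosing day 0 through DIV 12, full media/compound exchange DIV 5, 9. AxIS adaptive spike detection; AUC over days 5/7/9/12; loss-of-signal vs DMSO.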

[11] = CCTE_Shafer_MEA_dev_network_spike_duration_std: CCTE's Neural Network Formation Assay for Standard Deviation of Network Spike Duration, Shafer Lab (AID 2284052);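 further: area under curve of spike duration SD across recording days 5 to 12; hits are decreases in network spike duration SD versus DMSO vehicle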
Method in brief: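 Developing networks of rat cortical neurons were exposed over twelve days in vitro on 48-well MEA plates. Trapezoidal AUC of recordings (DIV 5–12) was analysed for signal loss relative to DMSO vehicle.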

[12] = CCTE_Shafer_MEA_dev_per_network_spike_spike_number_mean: CCTE's Neural Network Formation Assay for Mean Number of Spikes in a Network Spike, Shafer Lab (AID 2284053)
Method in brief: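 First, rat cortical cells (1.5 x 10^5/well) were seeded onto MEA wells; second, dosing began at plating and was refreshed on DIV 5 and 9; finally, network-spike spike counts across DIV 5–12 were summarized as AUC.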

[13] = CCTE_Shafer_MEA_dev_per_network_spike_spike_percent: CCTE's Neural Network Formation Assay for Percent of Spikes in a Network Spike, Shafer Lab (AID 2284054)
Method in brief: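 Metric: fraction of spikes falling in a 0.05 s window at network-spike peaks. Recordings were made on days 5, 7, 9 and 12 and collapsed by trapezoidal AUC. Cultures were rat cortical neurons on MEA plates, dosed continuously from plating, re-dosed at media changes.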

[14] = CCTE_Shafer_MEA_dev_LDH: CCTE's Lactate Dehydrogenase Assay for Cytotoxicity in the Neural Network Formation Assay, Shafer Lab (AID 2284068; active means hit-call score of the fitted dose curve at least 0.9, where 1 is the maximum;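 further: exposure for twelve days from plating with re-dosing on DIV 5 and 9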)
Method in brief: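 Developing rat cortical networks on MEA plates are exposed to compound for 12 days from plating. LDH activity is measured spectrophotometrically, with DMSO as baseline.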

[15] = UKN2_HCS_IMR90_neural_migration: University of Konstanz (UKN) Leist Lab Neural Crest Cell Migration Assay in human induced IMR90 Pluripotent Stem Cells (UKN2) (AID 2284204); conditions: actives raise or lower the signal
Method in brief: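 High-content imaging of calcein-AM and Hoechst stained cells quantifies migration into a stopper-defined gap after 24 h compound exposure. Neural crest cells from IMR90 iPSC migrated 24 h in EGF/FGF N2-S medium before dosing; DMSO baseline.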

[16] = IUF_NPC1b_proliferation_BrdU_72hr: Leibniz Research Institute for Environmental Medicine (IUF) 72-hour Neural Progenitor Cell Bromodeoxyuridine (BrdU) Proliferation Assay (NPC1b) (AID 2284207)
Method in brief: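 Human fetal cortex-derived (GW 16-19) neural progenitor spheres, 0.25-0.35 mm, one per well in EGF/FGF proliferation medium, exposed to compound for 72 h at 37C, pH 7.2-7.6. BrdU incorporation over the final 16 h read by luminescence ELISA, relative to DMSO.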

[17] = IUF_NPC1a_proliferation_area_72hr: Leibniz Research Institute for Environmental Medicine (IUF) 72-hour Neural Progenitor Cell Proliferation Area Assay (NPC1a) (AID 2284208)
Method in brief: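 Spheres of 0.3 mm are plated singly in growth-factor medium and exposed from day 0. After three days at 37C and 5% CO2, sphere area is measured by phase contrast imaging, with activity referenced to DMSO.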

[18] = IUF_NPC1_viability_72hr: Viability Assessment at 72 hours in the Leibniz Research Institute for Environmental Medicine (IUF) Neural Progenitor Cell Proliferation Assay (NPC1) (AID 2284209)
Method in brief: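 Three-day continuous exposure of human neural progenitor spheres under EGF/FGF-driven proliferation; cell viability scored by alamar blue signal versus DMSO.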

[19] = CCTE_Mundy_HCI_Cortical_Synap_Neur_Matur_NeuriteSpotCountPerNeuriteLength: CCTE's Synaptogenesis and Neurite Maturation Assay in rat cortical cells for Neurite Spot Count per Neurite Length, Mundy Lab (AID 2284210)
Method in brief: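 Synaptophysin spots per unit neurite length, measured by automated imaging of MAP2/synaptophysin/Hoechst-stained neurons. Cultures from rat cortex received chemical at DIV 7 with media change through DIV 12; glial growth arrested by AraC at DIV 5; DMSO baseline.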

[20] = CCTE_Mundy_HCI_Cortical_Synap_Neur_Matur_BPCount: CCTE's Synaptogenesis and Neurite Maturation Assay in rat cortical cells for Branch Point Count, Mundy Lab (AID 2284211)
Method in brief: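 In this multiplexed morphology assay, cortical cells from rat receive chemicals at DIV 7 and are fixed at DIV 12, then immunostained and imaged; branch points are counted, with DMSO as baseline.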

[21] = CCTE_Mundy_HCI_Cortical_NOG_NeuriteCount: CCTE's Neurite Outgrowth Assay in rat cortical cells for Neurite Count, Mundy Lab (AID 2284212);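 further: cells fixed about two days after chemical exposure began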
Method in brief: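 Rat cortical primary cells; compound added 2 h post-plating, 1/10 dilution of working solution. Anti-betaIII-tubulin/AF488 ICC; ArrayScan neurite count vs DMSO.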

[22] = CCTE_Mundy_HCI_Cortical_NOG_NeuriteLength: CCTE's Neurite Outgrowth Assay in rat cortical cells for Neurite Length, Mundy Lab (AID 2284213)
Method in brief: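 First, rat primary cortical cells were plated and, 2 h later, given test chemical as a 1/10 dilution. Finally, βIII-tubulin immunostaining enabled automated imaging of neurite length.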

Measured: AC50

CCCCCC(C)(CC)C(=O)NC (configuration not stated)
inactive: [1] | [4] | [6] | [7] | [8] | [9] | [10] | [11] | [12] | [13] | [15] | [17] | [18] | [19] | [20] | [21] | [22]
active: [2] 74.5 µM | [3] 50 µM | [5] 50 µM | [14] 50 µM | [16] 85.3 µM
